35 compounds from PubChem BioAssay AID652189 (Johns Hopkins Ion Channel Center, 2013) can be followed below.

The campaign covered roughly 2,300 compounds. About 900 (39%) were called active.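 Rule for the calls: active = mean duplicate percent inhibition, scaled so buffer wells are 0 and the reference blocker 100, over three buffer SD above buffer mean; inactive = the rest.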 The list is a sample of the results.

The target in the assay is Anoctamin-1 (Mus musculus) (UniProt Q8BHY3). As to the kind of experiment: blockers of mouse ANO1 channel, retest – cell-based, re-confirmation, confirmation (AID 652189). Particulars: HEK293 TMEM16A/YFP-H148Q, iodide quench fluorescence, at 10 µM, ionomycin added to raise cell calcium; stronger effect = higher value.
Chain of Anoctamin-1 (Mus musculus) (Q8BHY3 whole entry, looked up): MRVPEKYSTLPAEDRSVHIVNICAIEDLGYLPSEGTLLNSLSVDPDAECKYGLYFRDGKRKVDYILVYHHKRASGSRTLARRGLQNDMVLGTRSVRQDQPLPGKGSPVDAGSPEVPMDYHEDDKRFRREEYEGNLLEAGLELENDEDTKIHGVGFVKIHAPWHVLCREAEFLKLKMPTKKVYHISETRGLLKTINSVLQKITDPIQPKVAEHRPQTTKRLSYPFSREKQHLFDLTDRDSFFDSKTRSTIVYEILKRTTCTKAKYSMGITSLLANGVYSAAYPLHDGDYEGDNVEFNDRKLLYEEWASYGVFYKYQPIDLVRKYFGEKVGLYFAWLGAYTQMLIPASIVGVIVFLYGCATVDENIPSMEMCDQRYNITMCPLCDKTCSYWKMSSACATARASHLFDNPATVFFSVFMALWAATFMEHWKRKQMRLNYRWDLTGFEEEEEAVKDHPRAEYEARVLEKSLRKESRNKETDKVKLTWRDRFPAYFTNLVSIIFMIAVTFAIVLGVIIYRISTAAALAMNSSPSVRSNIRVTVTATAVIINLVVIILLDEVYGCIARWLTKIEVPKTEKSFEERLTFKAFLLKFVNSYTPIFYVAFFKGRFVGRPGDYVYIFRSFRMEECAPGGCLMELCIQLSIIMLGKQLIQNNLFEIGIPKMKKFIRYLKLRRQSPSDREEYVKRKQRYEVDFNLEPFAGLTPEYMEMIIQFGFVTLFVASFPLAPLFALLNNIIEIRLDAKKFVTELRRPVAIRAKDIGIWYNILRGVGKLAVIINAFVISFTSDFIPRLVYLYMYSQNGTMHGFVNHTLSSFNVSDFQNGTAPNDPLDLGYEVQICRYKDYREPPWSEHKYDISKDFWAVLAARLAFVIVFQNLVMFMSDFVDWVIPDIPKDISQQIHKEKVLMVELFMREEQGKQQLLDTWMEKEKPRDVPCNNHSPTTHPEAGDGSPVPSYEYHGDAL
Usually inhibition stands for how much of the control response was suppressed. In the case of `COc1ccc(-c2nc(CCNC(=O)c3ccc(Br)o3)cs2)cc1`, the inhibition result was “inactive”.

With `Cc1cccc(-n2c(SCC(N)=O)nc3c(c2=O)C2(CCCCC2)Cc2ccccc2-3)c1`, the inhibition is 22% (active).

With `CCOC(=O)N1CC=C2C(C#N)=C(N)C(C#N)(C#N)[C@H](c3cccs3)[C@H]2C1`, the inhibition entry is “inactive”.

As to `Cc1ccc(N2C(=O)S/C(=C/c3cn(C)c4ccccc34)C2=O)cc1`, the inhibition result was “inactive”.

As for `CCOC(=O)C1=C(CN2CCc3ccccc32)NC(=O)NC1c1cccc([N+](=O)[O-])c1` (stereo not given), the inhibition result is “inactive”.

Take `Cc1nc(SCC(=O)N2CCc3ccccc3C2)c2c(C)c(C)sc2n1`: the inhibition result is “inactive”.

Regarding `O=c1cc(C(F)(F)F)[nH]c(=O)n1C1CCCCC1`, the inhibition entry is “inactive”.

Take `O=C(Nc1cccc(S(=O)(=O)Nc2ccc(Cl)cc2)c1)c1ccc2c(c1)OCCO2`: the inhibition is 19% (active).

In the case of `COC(=O)c1ccc(COC(=O)c2c(C)nn(Cc3ccccc3Cl)c2Cl)o1`, the inhibition was 16% (active).

In the case of `CCOC(=O)c1cccc(NC(=O)CCn2nnc3ccccc32)c1`, the inhibition result is “inactive”.

As for `CC(=O)c1c(C)[nH]c(C(=O)COC(=O)c2cccc(S(=O)(=O)N(C)c3ccccc3)c2)c1C`, the inhibition was 33.5% (active).

`CC1=NN(c2cccc(Cl)c2)C(=O)C12CC(C)=C(C)CS2` (stereo not given): the inhibition entry is “inactive”.

In the case of `Cc1ccc(-c2csc(-c3c[nH]c4ccccc34)n2)cc1`, the inhibition entry was “inactive”.

As for `N#CC1=C(SCc2ccccc2)NC(=O)C(C#N)C12CCCC2` (stereo not given), the inhibition was 17.5% (active).

`CCOC(=O)N1CCN(C(=O)c2ccc3c(c2)N(Cc2ccc(C)cc2)CCS3)CC1`: the inhibition entry was “inactive”.

Take `Cc1ccc(F)cc1NC(=O)Cc1nn(C)c(=O)c2ccccc12`: the inhibition was 34.5% (active).

As for `O=S1(=O)CCN(Cc2ccccc2Cl)CC1`, the inhibition entry was “inactive”.

On to `CN(Cc1cccnc1)C(=O)c1cc(COc2ccc3ncccc3c2)on1`, for which the inhibition entry was “inactive”.

For the compound `CSc1cccc(NC(=S)N(C(C)C)C(C)c2ccccn2)c1` (stereo not given), the inhibition entry was “inactive”.

For `O=C(NC(=S)Nc1ccccc1C(=O)O)c1ccc(-c2ccc(Br)cc2)o1`, the inhibition result was “inactive”.

For the compound `CCCOc1ccc(Cc2c(Cl)nc(SC)nc2NC)cc1`, the inhibition is 44.5% (active).

As for `CC(C)CNC(=S)NNC(=O)c1nn(C)cc1Cl`, the inhibition entry is “inactive”.

On to `Cc1ccc(N)cc1-n1c(C)ccc1C`, for which the inhibition entry is “inactive”.

On to `COc1ccc(CNc2nnnn2C)cc1`, for which the inhibition entry was “inactive”.

Regarding `COc1ccc(CN(C)C(=O)CC(c2ccccc2)c2ccccc2)cc1`, the inhibition result was “inactive”.

Regarding `COc1ccc(C(=O)NC2CCCc3c2cnn3-c2cccc(C)c2C)c(OC)n1` (stereo not given), the inhibition is 65.5% (active).

Turning to `C=C(C)Cn1c(C)cc(C)c(S(=O)(=O)c2ccccc2C)c1=O`, the inhibition result is “inactive”.

Turning to `O=C(COc1ccccc1)NCc1ccc2c(c1)OCO2`, the inhibition result was “inactive”.

As to `C=CCSc1nsc(NC(=O)Nc2cccc(C(C)=O)c2)n1`, the inhibition was 53% (active).

As to `CCOC(=O)C(Sc1ncc(C#N)c(N)n1)C(C)C` (stereo not given), the inhibition result was “inactive”.

Take `CC(C)(C)C(=O)/C(C#N)=C/c1ccc(O)cc1`: the inhibition was 23% (active).

Consider `COc1ccc(OCC(=O)NCCc2ccc(S(N)(=O)=O)cc2)cc1`, for which the inhibition result is “inactive”.

With `Cn1c(CCN2CCCCCC2)nc2cc(NC(=O)Nc3ccccc3)ccc21`, the inhibition entry is “inactive”.

Take `O=C(NCCc1ccc2c(c1)OCCO2)c1cc2ccccc2o1`: the inhibition is 21% (active).

Regarding `CCCCn1ccnc1C(=O)c1cccc(S(=O)(=O)N2c3ccccc3CC2C)c1` (stereo not given), the inhibition result was “inactive”.
